# Inconclusive results are not listed. Calls of active or inactive are those of the source. Calls come from the whole dose curve; as a rule, active = well fitted activation curve with a large enough effect; inconclusive = small, poorly fitted or top-dose-only effect; inactive = no such curve, though single readings can be large or run the other way.
# Molecular target: Rap guanine nucleotide exchange factor 4 (Homo sapiens) (UniProt Q8WZA2)
# Assay: Confirmatory qHTS for agonist of cAMP-regulated guanine nucleotide exchange factor 4 (EPAC2) (AID 1645884);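 note: nucleotide exchange releases bodipy-GDP from Rap1 and this lowers its fluorescence; nearly all actives have a fitted effect of over 65% in size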
# Settings: EPAC2 GEF activity, Rap1B-BODIPY-GDP fluorescence; series mostly up to 154 µM
# % is set by controls: 0 for no effect and ±100 for the full control effect; potency is the fitted concentration of half-maximal effect.
# Rap guanine nucleotide exchange factor 4 (Homo sapiens), sequence (Q8WZA2 whole entry, looked up): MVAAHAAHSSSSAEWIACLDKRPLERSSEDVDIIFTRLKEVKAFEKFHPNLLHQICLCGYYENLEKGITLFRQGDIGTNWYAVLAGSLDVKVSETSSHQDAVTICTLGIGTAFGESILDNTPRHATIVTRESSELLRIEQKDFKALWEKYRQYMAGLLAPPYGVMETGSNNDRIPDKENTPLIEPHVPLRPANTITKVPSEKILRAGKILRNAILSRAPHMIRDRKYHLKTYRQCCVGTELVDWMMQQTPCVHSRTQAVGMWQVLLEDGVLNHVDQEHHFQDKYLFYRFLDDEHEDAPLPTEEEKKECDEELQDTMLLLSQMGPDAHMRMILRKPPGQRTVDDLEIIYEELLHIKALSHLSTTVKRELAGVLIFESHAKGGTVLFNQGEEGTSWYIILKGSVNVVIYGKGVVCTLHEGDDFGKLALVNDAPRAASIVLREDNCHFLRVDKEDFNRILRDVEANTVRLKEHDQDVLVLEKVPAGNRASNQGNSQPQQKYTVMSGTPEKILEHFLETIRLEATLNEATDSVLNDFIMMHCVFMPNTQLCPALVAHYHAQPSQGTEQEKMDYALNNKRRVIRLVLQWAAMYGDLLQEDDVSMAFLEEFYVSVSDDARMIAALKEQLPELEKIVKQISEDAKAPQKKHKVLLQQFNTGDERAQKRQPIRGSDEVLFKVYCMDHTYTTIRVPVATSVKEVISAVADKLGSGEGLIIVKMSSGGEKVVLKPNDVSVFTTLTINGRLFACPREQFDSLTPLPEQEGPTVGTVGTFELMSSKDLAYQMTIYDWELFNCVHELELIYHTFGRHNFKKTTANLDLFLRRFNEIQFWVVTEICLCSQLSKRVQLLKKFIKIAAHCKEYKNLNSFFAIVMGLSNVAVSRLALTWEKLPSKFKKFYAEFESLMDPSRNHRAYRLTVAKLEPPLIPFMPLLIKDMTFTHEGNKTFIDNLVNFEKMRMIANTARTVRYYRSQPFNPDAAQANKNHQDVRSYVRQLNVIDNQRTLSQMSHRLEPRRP
Compound,Potency,activation
COc1ccc2c3c(cccc13)C(=O)CC2,112 µM (active),–
Cc1nc2ccccc2n2c(O)c(CC(=O)O)cc12,112 µM (active),–
CC1=Nc2ccccc2/C1=C\c1nc(-c2ccc(F)cc2)oc1O,112 µM (active),–
CCN1CCc2c(sc(NC(=O)CSc3ccccc3)c2-c2nc3ccccc3s2)C1,inactive,–
Nc1ccc2c3c(cccc13)C(=O)N(c1ccccc1)C2=O,100 µM (active),–
Cc1nn(C)c(C)c1N1C(=O)c2cccc3c(N)ccc(c23)C1=O,5.01 µM (active),–
COCCn1c2nc(=O)n(-c3ccccc3)c(=O)c-2nc2ccccc21,100 µM (active),–
COc1ccc(C(C#N)=Cc2ccccc2OC)cc1,–,"-1.43% [at 17.1 µM, percent relative to cAMP agonist control] (inactive)"
Cc1ccc[n+](-c2nc([O-])sc2C=O)c1,100 µM (active),–
O=C(O)c1ccccc1C1=Nc2ccc(O)cc2Oc2cc(O)ccc21,–,"14.2% [at 17.1 µM, percent relative to cAMP agonist control] (inactive)"
COc1cccc2c1C(=O)c1c(O)c3c(c(O)c1C2=O)CC(O)(C(=O)CO)CC3OC1CC(N(C)C)C(O)C(C)O1 (stereo not given),–,"8.33% [at 17.1 µM, percent relative to cAMP agonist control] (inactive)"
Cc1ccccc1C(=O)Nc1ccc(C(=O)OCc2cc(=O)n3c4c(sc3n2)CCCC4)cc1,inactive,–
Cc1cc(/C=C2\SC(=S)N(C)C2=O)c(C)n1-c1ccccc1O,100 µM (active),–
N#Cc1c(-c2cccs2)nc(SCC(=O)c2ccc(Br)cc2)[nH]c1=O,–,"8.4% [at 17.1 µM, percent relative to cAMP agonist control] (inactive)"
Cc1cccc(N2C(=O)c3cccc4c(N)ccc(c34)C2=O)c1,112 µM (active),–
CCN(CC)c1ccc2cc(S(=O)(=O)c3ccc(Cl)cc3)c(=O)oc2c1,100 µM (active),–
Cc1ccc2oc(=O)c(/C=C(\O)c3ccccc3)nc2c1,–,"10.1% [at 17.1 µM, percent relative to cAMP agonist control] (inactive)"
CCN(CC)c1ccc(/C=C(\C#N)C(=O)c2ccc(Br)cc2)cc1,112 µM (active),–
O=C1CSC(c2ccc(Cl)c(Cl)c2)N1c1nccs1 (stereo not given),inactive,–
O=c1c(/C=C(\O)c2ccc(F)cc2)nc2ccccc2n1-c1ccccc1,100 µM (active),–

Compound,Potency,activation
Cc1ccc2oc(=O)n(Cc3ccccc3)c2c1,–,"5.26% [at 17.1 µM, percent relative to cAMP agonist control] (inactive)"
CCC1(c2ccccc2)NC(=O)N(CC(=O)Nc2ccc(OC)nc2)C1=O (stereo not given),–,"15.1% [at 17.1 µM, percent relative to cAMP agonist control] (inactive)"
Oc1ccc2nnc3c(Br)cnn3c2c1,112 µM (active),–
O=C(C(=Cc1ccc(O)cc1)c1ccccc1)c1ccccc1,inactive,–
O=C(NCc1ccc(F)cc1)c1cccc2c1C(=O)c1ccc(N3CCC(Cc4ccccc4)CC3)cc1S2(=O)=O,–,"30% [at 17.1 µM, percent relative to cAMP agonist control] (inactive)"
CCOc1cccc2sc(N3CCN(C(=O)C(C)(C)C)CC3)nc12,inactive,–
CCN(CC)c1ccc2cc(-c3nnc(-c4ccncc4)o3)c(=O)oc2c1,100 µM (active),–
Cc1ccc(OCc2nc3ccccc3n2CC(C)C)cc1,inactive,–
CSc1ncccc1C(=O)OCc1c(F)cccc1Cl,inactive,–
COc1cccc2c1C(=O)c1c(O)c3c(c(O)c1C2=O)CC(O)(C(C)=O)CC3OC1CC(N(C)C)C(O)C(C)O1 (stereo not given),–,"10.6% [at 17.1 µM, percent relative to cAMP agonist control] (inactive)"
CNc1ccc2c3c(cccc13)C(=O)N(C)C2=O,112 µM (active),–
CCOC(=O)C1=C(C)NC(SC)=C(C#N)C1CC(C)C (stereo not given),inactive,–
Cc1ccc(NC(=O)CSc2nnc(-c3cc4occc4n3C)n2-c2ccccc2C)c(Cl)c1,inactive,–
COc1ccc(/C=C2\C(=O)NC(=O)c3ccccc32)cc1OC,inactive,–
CC(=O)Nc1ccc(Nc2c3c4c(cccc4n(C)c2=O)C(=O)c2ccccc2-3)cc1,100 µM (active),–
CCCn1c(O)c(N=Nc2ccc3ccccc3n2)c2ccccc21,100 µM (active),–
Cc1nc(Cl)c2c(n1)NC1=C(O2)C(=O)CCC1,–,"10.5% [at 17.1 µM, percent relative to cAMP agonist control] (inactive)"
COc1ccccc1NC(=O)/C(C#N)=C/c1cc([N+](=O)[O-])ccc1N1CCCC1,112 µM (active),–
COc1ccccc1NC(=O)c1sc2nc(Cc3ccccc3)cc(C(F)(F)F)c2c1N,–,"-0.606% [at 17.1 µM, percent relative to cAMP agonist control] (inactive)"
Cn1nc(-c2ccccc2)c2nc3ccccc3nc21,100 µM (active),–

# Reference: PubChem BioAssay (NCATS)
